{
  "source": "PubChem BioAssay (NCATS)",
  "note": "Records with an inconclusive call do not appear. Activity calls are given as the source filed them. Calls follow the shape of the dose curve; as a rule, active = well fitted inhibition curve with a large enough effect; inconclusive = small, poorly fitted or top-dose-only effect; inactive = no such curve, though single readings can be large or run the other way. % is scaled to controls: 0 for no effect and ±100 for the full control effect; potency is read from the fitted curve at half-maximal effect.",
  "data": [
    {"target": "Cytochrome P450 3A4 (Homo sapiens) (UniProt P08684)", "sequence (P08684 whole entry, looked up)": "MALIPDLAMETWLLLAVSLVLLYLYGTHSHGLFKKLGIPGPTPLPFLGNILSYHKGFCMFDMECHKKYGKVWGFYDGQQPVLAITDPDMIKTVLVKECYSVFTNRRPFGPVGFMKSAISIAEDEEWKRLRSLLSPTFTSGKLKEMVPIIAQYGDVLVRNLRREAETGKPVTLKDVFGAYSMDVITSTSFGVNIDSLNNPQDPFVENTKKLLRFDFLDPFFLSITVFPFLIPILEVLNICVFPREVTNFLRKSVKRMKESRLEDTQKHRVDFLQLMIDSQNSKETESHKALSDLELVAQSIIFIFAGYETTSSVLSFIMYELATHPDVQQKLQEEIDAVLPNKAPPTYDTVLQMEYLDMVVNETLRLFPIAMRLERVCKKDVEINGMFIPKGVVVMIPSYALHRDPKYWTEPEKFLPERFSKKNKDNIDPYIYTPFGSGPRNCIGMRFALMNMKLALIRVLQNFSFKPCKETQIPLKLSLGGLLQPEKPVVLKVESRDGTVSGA", "test": "qHTS Assay for Inhibitors and Substrates of Cytochrome P450 3A4 (AID 884); also: nearly all actives have a fitted effect of over 50% in size", "details": "recombinant CYP3A4, Luciferin-PPXE luminescence; series mostly up to 57.1 µM; activity change, negative = inhibition: at the top concentration", "description": "NIH Molecular Libraries Screening Centers Network [MLSCN]\nNIH Chemical Genomics Center [NCGC]\nThe P450 gene superfamily is involved in the metabolism and clearance of xenobiotics. This assay used human CYP3A4 to measure the dealkylation of luciferin-6' phenylpiperazinylyl (Luciferin-PPXE; […]) to luciferin. The luciferin is then measured by luminescence after the addition of a luciferase detection reagent. Luciferin-PPXE concentration in the assay was equal to its KM for CYP3A4. Inhibitors and some substrates limit the production of luciferin, and decrease measured luminescence.\nNCGC Assay Protocol Summary:\nTwo uL of enzyme and substrate mix (final concentrations: 20nM CYP3A4, 25uM Luciferin-PPXE, 200mM KPO4) were dispensed into a white, solid bottom 1536-well microtiter plate. 23nL of compound was transferred by a pin tool. The plate was incubated at RT for 10 min. Two uL of an NADPH regeneration solution (Promega supplied reagent) was dispensed and the reaction was allowed to continue for 60 min at RT. Then the reaction was stopped by reconstituted luciferin detection buffer. After another 20 min of incubation the plate was read on the ViewLux (Perkin Elmer) at 60 sec exposure and 2x2 binning. This protocol was carried out with Promega-Glo reagents and further information can be found at http://www.promega.com/tbs/tb325/tb325.pdf. Data were normalized to the to AC100 inhibition (57 uM ketoconazole).\nKeywords: P450, CYP3A4, Luciferase, MLSMR, MLSCN, NIH Roadmap, qHTS, NCGC", "values": [
      {"smiles": "Cc1ccc(S(=O)(=O)O)cc1C", "activity change, negative = inhibition": "11.2% (inactive)"},
      {"smiles": "OCc1ccccc1", "activity change, negative = inhibition": "-6.53% (inactive)"},
      {"smiles": "CC(=O)Oc1cccc2c1C(=O)c1c(OC(C)=O)cc(C(=O)O)cc1C2=O", "activity change, negative = inhibition": "-37% (inactive)"},
      {"smiles": "CC(=O)[C@H]1CC[C@H]2[C@@H]3C=CC4=CC(=O)CC[C@@]4(C)[C@H]3CC[C@]12C", "activity change, negative = inhibition": "114% [at 25.6 µM] (inactive)"},
      {"smiles": "O=P(O)(O)O", "activity change, negative = inhibition": "-10.5% (inactive)"},
      {"smiles": "CC1CCC(NC(=O)N(CCCl)N=O)CC1", "note": "(stereo not given)", "activity change, negative = inhibition": "-7.95% (inactive)"},
      {"smiles": "CC(=O)Nc1ccc(OC(=O)c2ccccc2O)cc1", "activity change, negative = inhibition": "-23.2% (inactive)"},
      {"smiles": "CCOC(C)OCC", "activity change, negative = inhibition": "-7.34% (inactive)"},
      {"smiles": "NCC(O)CC(=O)O", "note": "(stereo not given)", "activity change, negative = inhibition": "11.4% (inactive)"},
      {"smiles": "CCCCC", "activity change, negative = inhibition": "-11.2% (inactive)"},
      {"smiles": "O=C(O)[C@H]1C(=CCO)O[C@H]2CC(=O)N12", "activity change, negative = inhibition": "-21.9% (inactive)"},
      {"smiles": "NCCN", "activity change, negative = inhibition": "-3.06% (inactive)"},
      {"smiles": "CC/C=C\\C/C=C\\C/C=C\\CCCCCCCC(=O)O", "Potency": "15.8 µM (active)"},
      {"smiles": "Cc1cc(-c2ccc(N=Nc3ccc4c(S(=O)(=O)O)cc(S(=O)(=O)O)c(N)c4c3O)c(C)c2)ccc1N=Nc1ccc2c(S(=O)(=O)O)cc(S(=O)(=O)O)c(N)c2c1O", "Potency": "15.8 µM (active)"},
      {"smiles": "COc1cc(S(C)=O)ccc1-c1nc2ncccc2[nH]1", "note": "(stereo not given)", "activity change, negative = inhibition": "-19.9% (inactive)"},
      {"smiles": "CO/N=C(/C(=O)N[C@@H]1C(=O)N2C(C(=O)O)=C(COC(N)=O)CS[C@H]12)c1ccco1", "activity change, negative = inhibition": "0.542% (inactive)"},
      {"smiles": "Oc1cccc(O)c1O", "activity change, negative = inhibition": "-21.1% (inactive)"},
      {"smiles": "CCCCO", "Potency": "inactive"},
      {"smiles": "ClC(Cl)Cl", "activity change, negative = inhibition": "-11.8% (inactive)"},
      {"smiles": "COC(=O)c1ccccc1O", "activity change, negative = inhibition": "-4.85% (inactive)"},
      {"smiles": "Nc1nccs1", "activity change, negative = inhibition": "-12.5% (inactive)"},
      {"smiles": "N#Cc1ccc2c(c1)N(CCCN1CCC(O)CC1)c1ccccc1S2", "activity change, negative = inhibition": "-6.48% (inactive)"},
      {"smiles": "O=c1n(CC2CO2)c(=O)n(CC2CO2)c(=O)n1CC1CO1", "note": "(stereo not given)", "activity change, negative = inhibition": "-12.5% (inactive)"},
      {"smiles": "OC[C@H]1O[C@@H]2O[C@H]3[C@H](O)[C@@H](O)[C@@H](O[C@H]4[C@H](O)[C@@H](O)[C@@H](O[C@H]5[C@H](O)[C@@H](O)[C@@H](O[C@H]6[C@H](O)[C@@H](O)[C@@H](O[C@H]7[C@H](O)[C@@H](O)[C@@H](O[C@H]1[C@H](O)[C@H]2O)O[C@@H]7CO)O[C@@H]6CO)O[C@@H]5CO)O[C@@H]4CO)O[C@@H]3CO", "activity change, negative = inhibition": "-14.2% (inactive)"},
      {"smiles": "C=CC(C)(O)CC/C=C(\\C)CCC=C(C)C", "note": "(stereo not given)", "activity change, negative = inhibition": "-10.4% (inactive)"},
      {"smiles": "CC(=O)N=c1sc(S(N)(=O)=O)nn1C", "activity change, negative = inhibition": "-15.8% (inactive)"},
      {"smiles": "CC(=O)Oc1cccc(C(=O)O)c1OC(C)=O", "activity change, negative = inhibition": "-10.9% (inactive)"},
      {"smiles": "CC(C)O", "activity change, negative = inhibition": "-21.1% (inactive)"},
      {"smiles": "[O-][N+](=Nc1ccccc1)c1ccccc1", "activity change, negative = inhibition": "-2.84% (inactive)"},
      {"smiles": "CC1=CCC2CC1C2(C)C", "note": "(stereo not given)", "activity change, negative = inhibition": "-6.33% (inactive)"},
      {"smiles": "Cc1ncc[nH]1", "activity change, negative = inhibition": "6.56% (inactive)"},
      {"smiles": "C[C@H]1O[C@@H](O[C@H]2[C@@H](O)C[C@H](O[C@H]3[C@@H](O)C[C@H](O[C@H]4CC[C@@]5(C)[C@H](CC[C@@H]6[C@@H]5C[C@@H](O)[C@]5(C)[C@@H](C7=CC(=O)OC7)CC[C@]65O)C4)O[C@@H]3C)O[C@@H]2C)C[C@H](O)[C@@H]1O", "activity change, negative = inhibition": "-3.91% (inactive)"},
      {"smiles": "C=C1C(CCl)(CCl)C2(Cl)C(Cl)C(Cl)C1(Cl)C2(Cl)Cl", "note": "(stereo not given)", "Potency": "5.01 µM (active)"},
      {"smiles": "OCl", "activity change, negative = inhibition": "-6.18% (inactive)"},
      {"smiles": "CO", "activity change, negative = inhibition": "-2.4% (inactive)"},
      {"smiles": "Cc1c(O)c(=O)ccn1C", "activity change, negative = inhibition": "-11.6% [at 11.4 µM] (inactive)"},
      {"smiles": "C/C=C/C=C/C(=O)O", "activity change, negative = inhibition": "-9.28% (inactive)"},
      {"smiles": "O.O.O.O.O.O.O.O=S(=O)([O-])[O-].[Co+2]", "activity change, negative = inhibition": "-10.5% (inactive)"},
      {"smiles": "NC(N)=O", "activity change, negative = inhibition": "-11.4% (inactive)"},
      {"smiles": "CC1CCCC(C)N1NC(=O)c1ccc(Cl)c(S(N)(=O)=O)c1", "note": "(stereo not given)", "activity change, negative = inhibition": "-43.8% (inactive)"}
    ]}
  ]
}
